Results reported in the supplement of paper PMC10849652.
Of roughly 7,900 targets only a part is listed; those with a hit were picked by preference. About 0.6% of all pairs of compound and target were hits. A number with no mark means an inactive call.

Columns and labels:
Assay in all cases: log2 fold change, soluble protein after heating vs DMSO (PISA); higher = thermal stabilisation; K562 cells, 10 uM, 30 min; active = over 0.2 and 3.5 SD of the protein, either way, in both replicates (recomputed)
[1] = compound: CS(=O)(=O)c1ccc(-c2cnc(N)c(C(=O)Nc3ccccc3)n2)cc1
How it was run: (§1)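 Quantification of soluble protein used TMTpro 16plex LC-MS/MS, with channel sums equalised. Samples were the supernatant after 21,000xg for 90 min of pooled aliquots from K562 cells (2×10^6 cells/mL) treated with 10 μM compound for 30 min, heated for 3 min over 48°C-58°C, and extracted in PBS with 0.5% NP-40 at 4°C. Values, from duplicates, describe thermal stability against control samples on a log2 fold-change scale.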

crizotinib = compound: C[C@@H](Oc1cc(-c2cnn(C3CCNCC3)c2)cnc1N)c1c(Cl)ccc(F)c1Cl [crizotinib]
How it was run: as §1

[2] = compound: C[C@@H]1COCCN1C2=NC(=NC(=C2)C3(CC3)S(=O)(=O)C)C4=C5C=CNC5=CC=C4
How it was run: as §1

[3] = compound: C[C@H](C1=CC=C(C=C1)C(=O)NC2=C3C=CNC3=NC=C2)N
How it was run: as §1

duvelisib = compound: C[C@H](Nc1ncnc2nc[nH]c12)c1cc2cccc(Cl)c2c(=O)n1-c1ccccc1 [duvelisib]
How it was run: as §1

gandotinib = compound: Cc1cc(Nc2cc(CN3CCOCC3)c3nc(C)c(Cc4ccc(Cl)cc4F)n3n2)n[nH]1 [gandotinib]
How it was run: as §1

tozasertib = compound: Cc1cc(Nc2cc(N3CCN(C)CC3)nc(Sc3ccc(NC(=O)C4CC4)cc3)n2)n[nH]1 [tozasertib]
How it was run: as §1

[4] = compound: Cc1cc(SCc2sc(-c3ccc(C(F)(F)F)cc3)nc2C)ccc1OCC(=O)O
How it was run: as §1

doramapimod = compound: Cc1ccc(-n2nc(C(C)(C)C)cc2NC(=O)Nc2ccc(OCCN3CCOCC3)c3ccccc23)cc1 [doramapimod]
How it was run: as §1

ispinesib = compound: Cc1ccc(C(=O)N(CCCN)[C@@H](c2nc3cc(Cl)ccc3c(=O)n2Cc2ccccc2)C(C)C)cc1 [ispinesib]
How it was run: as §1

bafetinib = compound: Cc1ccc(NC(=O)c2ccc(CN3CC[C@H](N(C)C)C3)c(C(F)(F)F)c2)cc1Nc1nccc(-c2cncnc2)n1 [bafetinib]
How it was run: as §1

[5] = compound: Cc1cccc(CC(=O)N2CCc3c2ccc(-c2cn(C)c4ncnc(N)c24)c3F)n1
How it was run: as §1

nilotinib = compound: Cc1cn(-c2cc(NC(=O)c3ccc(C)c(Nc4nccc(-c5cccnc5)n4)c3)cc(C(F)(F)F)c2)cn1 [nilotinib]
How it was run: as §1

[6] = compound: Cc1nc(Nc2n[nH]c3c2CN(C(=O)N[C@H](CN(C)C)c2ccccc2)C3(C)C)c2sccc2n1
How it was run: as §1

dasatinib = compound: Cc1nc(Nc2ncc(C(=O)Nc3c(C)cccc3Cl)s2)cc(N2CCN(CCO)CC2)n1 [dasatinib]
How it was run: as §1

[7] = compound: Cc1ncc(-c2ccnc(Nc3ccc(S(C)(=O)=O)cc3)n2)n1C(C)C
How it was run: as §1

[8] = compound: Cn1cc(-c2ccc3c(c2)CCN3C(=O)Cc2cccc(C(F)(F)F)c2)c2c(N)ncnc21
How it was run: as §1

[9] = compound: Cn1cc(-c2ccc3nnc(C(F)(F)c4ccc5ncccc5c4)n3n2)cn1
How it was run: as §1

tipifarnib = compound: Cn1cncc1[C@@](N)(c1ccc(Cl)cc1)c1ccc2c(c1)c(-c1cccc(Cl)c1)cc(=O)n2C [tipifarnib]
How it was run: as §1

mubritinib = compound: FC(F)(F)c1ccc(/C=C/c2nc(COc3ccc(CCCCn4ccnn4)cc3)co2)cc1 [mubritinib]
How it was run: as §1

Chain of UniProt Q96KP4 (Q96KP4 whole entry, looked up): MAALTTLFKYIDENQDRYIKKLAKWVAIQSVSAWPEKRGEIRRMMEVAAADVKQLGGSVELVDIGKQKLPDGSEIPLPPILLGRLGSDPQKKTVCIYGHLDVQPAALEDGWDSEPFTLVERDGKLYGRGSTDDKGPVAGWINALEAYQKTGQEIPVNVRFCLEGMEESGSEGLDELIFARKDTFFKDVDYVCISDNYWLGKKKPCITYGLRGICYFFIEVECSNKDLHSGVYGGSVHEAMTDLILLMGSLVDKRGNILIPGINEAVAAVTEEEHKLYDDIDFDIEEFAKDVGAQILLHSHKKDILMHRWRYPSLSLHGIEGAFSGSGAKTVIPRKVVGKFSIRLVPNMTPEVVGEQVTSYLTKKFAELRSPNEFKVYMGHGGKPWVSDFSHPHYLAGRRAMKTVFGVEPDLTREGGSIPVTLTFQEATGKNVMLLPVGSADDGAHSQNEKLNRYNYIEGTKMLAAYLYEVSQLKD
Chain of UniProt Q9BSQ5 (Q9BSQ5 whole entry, looked up): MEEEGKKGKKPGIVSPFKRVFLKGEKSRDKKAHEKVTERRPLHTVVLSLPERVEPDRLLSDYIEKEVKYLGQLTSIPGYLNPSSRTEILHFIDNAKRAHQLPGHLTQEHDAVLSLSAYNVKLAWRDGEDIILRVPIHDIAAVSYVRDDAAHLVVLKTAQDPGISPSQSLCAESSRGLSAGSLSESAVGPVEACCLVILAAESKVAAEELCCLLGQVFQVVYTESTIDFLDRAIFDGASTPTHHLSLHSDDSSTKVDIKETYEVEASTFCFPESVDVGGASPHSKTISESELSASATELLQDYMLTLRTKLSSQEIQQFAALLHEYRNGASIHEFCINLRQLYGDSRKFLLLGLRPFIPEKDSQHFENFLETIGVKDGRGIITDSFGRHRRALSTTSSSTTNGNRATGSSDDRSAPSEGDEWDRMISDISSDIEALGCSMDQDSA
Chain of UniProt O00748 (O00748 whole entry, looked up): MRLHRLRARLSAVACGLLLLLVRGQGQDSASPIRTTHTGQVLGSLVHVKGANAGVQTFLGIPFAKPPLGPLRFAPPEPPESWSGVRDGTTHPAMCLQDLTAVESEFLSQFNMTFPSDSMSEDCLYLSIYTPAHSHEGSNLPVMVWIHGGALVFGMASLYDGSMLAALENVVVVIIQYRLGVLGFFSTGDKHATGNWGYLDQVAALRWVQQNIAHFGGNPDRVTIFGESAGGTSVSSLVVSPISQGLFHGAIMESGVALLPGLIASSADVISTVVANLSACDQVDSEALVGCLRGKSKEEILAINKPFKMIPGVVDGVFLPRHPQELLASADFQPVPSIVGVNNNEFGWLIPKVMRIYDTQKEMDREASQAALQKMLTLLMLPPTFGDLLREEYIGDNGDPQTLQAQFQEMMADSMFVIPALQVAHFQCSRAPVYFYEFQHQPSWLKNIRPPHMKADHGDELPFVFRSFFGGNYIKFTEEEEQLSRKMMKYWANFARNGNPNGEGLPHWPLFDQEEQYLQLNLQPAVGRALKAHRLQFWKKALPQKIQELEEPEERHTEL
Chain of UniProt Q96JM3 (Q96JM3 whole entry, looked up): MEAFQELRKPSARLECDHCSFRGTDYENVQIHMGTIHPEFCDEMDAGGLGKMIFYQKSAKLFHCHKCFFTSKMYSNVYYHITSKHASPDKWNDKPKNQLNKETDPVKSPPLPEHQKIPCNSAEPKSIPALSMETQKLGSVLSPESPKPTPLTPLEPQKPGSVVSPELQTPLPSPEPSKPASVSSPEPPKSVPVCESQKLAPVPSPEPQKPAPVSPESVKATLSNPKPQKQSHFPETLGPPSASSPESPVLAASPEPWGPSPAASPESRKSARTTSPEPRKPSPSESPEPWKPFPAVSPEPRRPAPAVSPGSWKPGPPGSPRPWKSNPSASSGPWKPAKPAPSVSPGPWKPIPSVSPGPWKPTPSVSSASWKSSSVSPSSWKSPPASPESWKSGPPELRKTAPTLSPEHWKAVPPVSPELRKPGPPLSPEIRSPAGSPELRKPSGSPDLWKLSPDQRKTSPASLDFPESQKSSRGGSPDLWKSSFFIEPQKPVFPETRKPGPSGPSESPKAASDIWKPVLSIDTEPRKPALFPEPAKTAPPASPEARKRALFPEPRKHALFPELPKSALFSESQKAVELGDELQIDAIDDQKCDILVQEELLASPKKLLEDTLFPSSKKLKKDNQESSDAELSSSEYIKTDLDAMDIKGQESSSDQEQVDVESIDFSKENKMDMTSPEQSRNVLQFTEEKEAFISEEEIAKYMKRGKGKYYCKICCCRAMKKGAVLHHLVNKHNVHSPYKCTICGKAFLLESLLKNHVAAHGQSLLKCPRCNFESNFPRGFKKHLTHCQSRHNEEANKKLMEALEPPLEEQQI
Chain of UniProt P86791 (P86791 whole entry, looked up): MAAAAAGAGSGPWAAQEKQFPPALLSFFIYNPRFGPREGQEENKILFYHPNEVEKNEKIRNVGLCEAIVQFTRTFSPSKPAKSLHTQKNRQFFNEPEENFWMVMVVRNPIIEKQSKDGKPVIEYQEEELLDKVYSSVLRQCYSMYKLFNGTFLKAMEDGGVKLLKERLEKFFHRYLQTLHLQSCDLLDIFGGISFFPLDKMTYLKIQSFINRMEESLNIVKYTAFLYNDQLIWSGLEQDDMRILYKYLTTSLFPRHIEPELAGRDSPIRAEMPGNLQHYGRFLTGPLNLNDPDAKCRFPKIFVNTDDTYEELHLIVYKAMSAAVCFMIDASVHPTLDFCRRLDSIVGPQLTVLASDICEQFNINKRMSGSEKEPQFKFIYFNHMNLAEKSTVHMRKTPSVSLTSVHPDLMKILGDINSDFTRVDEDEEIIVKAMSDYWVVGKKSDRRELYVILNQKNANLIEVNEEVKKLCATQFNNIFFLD
Chain of UniProt Q7L3B6 (Q7L3B6 whole entry, looked up): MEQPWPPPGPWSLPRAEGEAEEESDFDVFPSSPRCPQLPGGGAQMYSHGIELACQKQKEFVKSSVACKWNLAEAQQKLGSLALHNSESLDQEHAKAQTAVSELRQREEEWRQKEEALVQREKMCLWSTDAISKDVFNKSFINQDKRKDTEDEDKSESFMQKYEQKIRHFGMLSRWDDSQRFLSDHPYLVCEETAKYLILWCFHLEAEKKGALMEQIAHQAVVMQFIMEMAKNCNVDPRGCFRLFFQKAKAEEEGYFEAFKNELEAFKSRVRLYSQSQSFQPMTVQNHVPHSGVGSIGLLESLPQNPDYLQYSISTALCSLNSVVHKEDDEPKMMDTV
Chain of UniProt Q14061 (Q14061 whole entry, looked up): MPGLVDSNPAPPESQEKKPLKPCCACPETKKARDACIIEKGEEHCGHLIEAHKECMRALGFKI
Chain of UniProt Q9UKF6 (Q9UKF6 whole entry, looked up): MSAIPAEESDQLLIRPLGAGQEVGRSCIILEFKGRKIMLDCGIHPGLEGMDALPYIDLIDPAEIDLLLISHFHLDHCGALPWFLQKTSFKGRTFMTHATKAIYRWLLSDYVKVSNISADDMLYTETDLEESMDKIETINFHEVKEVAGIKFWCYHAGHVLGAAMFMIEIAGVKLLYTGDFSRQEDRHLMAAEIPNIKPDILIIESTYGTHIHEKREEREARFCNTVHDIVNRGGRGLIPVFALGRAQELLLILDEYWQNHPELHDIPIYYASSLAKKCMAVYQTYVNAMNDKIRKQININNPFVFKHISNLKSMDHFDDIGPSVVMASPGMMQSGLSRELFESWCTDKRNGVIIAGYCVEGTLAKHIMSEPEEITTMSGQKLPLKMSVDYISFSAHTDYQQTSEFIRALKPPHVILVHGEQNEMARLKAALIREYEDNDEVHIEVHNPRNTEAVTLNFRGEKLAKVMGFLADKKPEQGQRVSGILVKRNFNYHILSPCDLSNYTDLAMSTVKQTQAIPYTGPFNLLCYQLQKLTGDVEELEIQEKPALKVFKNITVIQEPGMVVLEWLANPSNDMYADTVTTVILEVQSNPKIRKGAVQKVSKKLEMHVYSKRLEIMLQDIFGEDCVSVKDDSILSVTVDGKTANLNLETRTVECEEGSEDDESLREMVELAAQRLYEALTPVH
Chain of UniProt Q86X95 (Q86X95 whole entry, looked up): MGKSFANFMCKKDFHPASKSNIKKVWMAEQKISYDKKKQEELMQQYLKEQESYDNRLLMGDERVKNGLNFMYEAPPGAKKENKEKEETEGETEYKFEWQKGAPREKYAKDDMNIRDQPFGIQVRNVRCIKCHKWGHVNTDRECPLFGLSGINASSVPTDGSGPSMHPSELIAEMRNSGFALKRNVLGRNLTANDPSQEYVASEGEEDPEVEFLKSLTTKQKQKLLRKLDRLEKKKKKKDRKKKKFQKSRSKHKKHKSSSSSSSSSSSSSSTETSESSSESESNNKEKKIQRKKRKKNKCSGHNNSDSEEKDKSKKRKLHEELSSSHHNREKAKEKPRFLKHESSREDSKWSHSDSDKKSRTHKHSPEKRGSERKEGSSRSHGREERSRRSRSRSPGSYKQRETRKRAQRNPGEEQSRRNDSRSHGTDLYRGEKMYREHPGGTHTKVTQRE
Chain of UniProt Q99653 (Q99653 whole entry, looked up): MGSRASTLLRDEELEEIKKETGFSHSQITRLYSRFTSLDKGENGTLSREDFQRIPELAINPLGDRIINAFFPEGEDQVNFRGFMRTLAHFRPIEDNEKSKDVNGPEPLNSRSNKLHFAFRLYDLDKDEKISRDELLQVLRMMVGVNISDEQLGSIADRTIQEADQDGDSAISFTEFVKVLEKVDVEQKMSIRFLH
Chain of UniProt Q9Y6K0 (Q9Y6K0 whole entry, looked up): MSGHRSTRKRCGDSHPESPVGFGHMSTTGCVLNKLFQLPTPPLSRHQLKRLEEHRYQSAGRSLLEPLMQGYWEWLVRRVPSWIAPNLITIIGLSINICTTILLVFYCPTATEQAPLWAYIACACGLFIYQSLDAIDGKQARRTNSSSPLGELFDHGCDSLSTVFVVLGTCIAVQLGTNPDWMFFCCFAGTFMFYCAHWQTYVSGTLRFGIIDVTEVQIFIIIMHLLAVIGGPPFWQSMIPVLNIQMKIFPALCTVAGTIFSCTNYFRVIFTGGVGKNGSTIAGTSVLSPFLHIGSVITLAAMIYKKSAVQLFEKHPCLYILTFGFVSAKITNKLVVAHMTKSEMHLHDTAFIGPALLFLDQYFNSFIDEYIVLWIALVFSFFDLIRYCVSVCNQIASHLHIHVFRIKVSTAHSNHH

| Target | log2 fold change [1] | log2 fold change (crizotinib) | log2 fold change [2] | log2 fold change [3] | log2 fold change (duvelisib) | log2 fold change (gandotinib) | log2 fold change (tozasertib) | log2 fold change [4] | log2 fold change (doramapimod) | log2 fold change (ispinesib) | log2 fold change (bafetinib) | log2 fold change [5] | log2 fold change (nilotinib) | log2 fold change [6] | log2 fold change (dasatinib) | log2 fold change [7] | log2 fold change [8] | log2 fold change [9] | log2 fold change (tipifarnib) | log2 fold change (mubritinib) |
| --- | --- | --- | --- | --- | --- | --- | --- | --- | --- | --- | --- | --- | --- | --- | --- | --- | --- | --- | --- | --- |
| CHAMP1 (UniProt Q96JM3) | 0.02 | -0.154 | 0.074 | -0.071 | -0.076 | -0.046 | 0.045 | -0.049 | -0.003 | -0.185 | -0.134 | 0.049 | 0 | -0.132 | -0.092 | -0.123 | 0.026 | 0.067 | 0.014 | 0.056 |
| CES2 isoform 4 (UniProt O00748) | 0.162 | 0.154 | 0.03 | -0.079 | 0.019 | 0.048 | -0.093 | -0.188 | 0.144 | -0.047 | -0.006 | -0.104 | 0.274 | -0.045 | 0.119 | -0.036 | 0.489 (active) | 0.166 | 0.28 | 0.111 |
| CNOT1 (UniProt A5YKK6) | 0.006 | -0.087 | -0.034 | 0.033 | 0.013 | -0.043 | 0.045 | 0.076 | -0.025 | -0.038 | 0.009 | 0.033 | -0.066 | -0.058 | -0.106 | -0.014 | 0.023 | -0.035 | -0.061 | 0.052 |
| CFAP36 isoform 2 (UniProt Q96G28) | -0.013 | -0.201 | 0.078 | -0.394 (active) | 0.133 | -0.048 | 0.587 (active) | -0.007 | 0.096 | -0.053 | 0.022 | -0.055 |  |  | 0.014 |  | -0.047 | 0.128 | 0.002 | 0 |
| CNOT2 (UniProt Q9NZN8) | 0.028 | -0.019 | 0.038 | 0.046 | -0.021 | -0.045 | -0.006 | 0.077 | -0.012 | -0.02 | -0.002 | 0 | 0.048 | -0.063 | -0.035 | 0.01 | -0.055 | 0.022 | -0.063 | 0.054 |
| CPSF3 (UniProt Q9UKF6) | -0.004 | 0.01 | 0.013 | -0.006 | 0.011 | -0.052 | 0.117 | 0.031 | 0 | -0.003 | -0.052 | 0.041 | -0.006 | -0.073 | -0.082 | -0.023 | -0.071 | -0.023 | -0.027 | 0.02 |
| CEPT1 (UniProt Q9Y6K0) | 0.055 | -0.226 | 0.146 | 0.042 | -0.022 | -0.268 | -0.019 | 0.047 | 0.021 | -0.214 | -0.048 | 0.032 | -0.052 | 0.156 | -0.008 | 0.044 | 0.031 | -0.014 | -0.055 | -0.012 |
| CNDP2 (UniProt Q96KP4) | 0.03 | -0.061 | 0.102 | -0.067 | 0.02 | 0.072 | -0.02 | 0.015 | 0.018 | -0.099 | -0.03 | 0.006 | 0.045 | -0.015 | -0.031 | -0.041 | 0.066 | 0.032 | -0.067 | 0.101 |
| CIR1 (UniProt Q86X95) | -0.039 | 0.03 | -0.187 | 0.544 (active) | -0.114 | 0.295 | 0 | 0.015 | 0.092 | -0.063 | 0.001 | -0.091 |  |  | 0.079 |  | -0.131 | -0.06 | 0.223 | -0.113 |
| COX17 (UniProt Q14061) | 0.026 | 0.164 | 0.206 | -0.072 | 0.256 | -0.11 | 0.005 | -0.021 | -0.037 | 0.137 |  | 0.078 | -0.091 | -0.051 | 0.016 | -0.162 | 0.206 | -0.034 |  | 0.038 |
| CCZ1 (UniProt P86791) | 0.022 | -0.278 (active) | 0.009 | 0.005 | -0.053 | -0.081 | -0.039 | 0.006 | -0.036 | -0.162 | -0.127 | 0.007 | 0.024 | -0.022 | -0.057 | -0.098 | 0.021 | 0.025 | 0.043 | 0.038 |
| CAD (UniProt P27708) | 0.014 | -0.271 (active) | 0 | 0.033 | -0.013 | -0.013 | -0.115 | 0.053 | -0.028 | -0.106 | 0.011 | 0.06 | -0.095 | -0.008 | -0.386 (active) | 0.081 | -0.012 | -0.097 | -0.032 | -0.006 |
| CHP1 (UniProt Q99653) | 0.025 | 0.109 | -0.061 | -0.027 | 0.044 | 0.022 | 0.075 | -0.026 | -0.021 | 0.25 | 0 | -0.087 | 0.014 | 0.019 | 0.042 | 0.004 | 0.043 | -0.116 | 0.072 | 0.037 |
| CDC37L1 (UniProt Q7L3B6) | 0.007 | 0.036 | 0.148 | -0.013 | -0.039 | -0.091 | -0.093 | 0.117 | -0.036 | 0.005 | -0.215 | 0.027 | -0.026 | -0.167 | -0.088 | 0.022 | 0.018 | 0.121 | 0.034 | 0.172 |
| CERT isoform 3 (UniProt Q9Y5P4) | 0.015 | 0.102 | 0.079 | -0.327 (active) | 0.067 | 0.209 | 0.068 | -0.047 | 0.192 | 0.109 | 0.032 | -0.08 | 0.193 | -0.397 (active) | 0.019 | -0.11 | 0.109 | 0.021 | 0.111 | 0.117 |
| CCM2 isoform 2 (UniProt Q9BSQ5) | 0.088 | -0.022 | -0.016 | 0.003 | -0.02 | 0.026 | 0.132 | -0.067 | 0.013 | -0.043 | -0.059 | -0.038 |  |  | -0.003 |  | 0.043 | -0.021 | -0.024 | -0.061 |
